KinaseGlo FLuc: Counterscreen for Luciferase (Kinase-Glo TM) Inhibition | AID 1379, 2008 | Potency, µM (titrated, usually from 38.3 µM), most hits filed as inhibitors | Kinase-Glo luciferase, ATP luminescence, 8 min | 200,000 tested, 0.28% active; active = well fitted curve in the direction sought with a large enough effect; inconclusive = small, poorly fitted or top-dose-only effect, or another doubt; inactive = no such curve, though single readings can be large; an effect the other way counts as inactive or inconclusive; also: nearly all actives have a fitted effect of over 60% in size
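Light output from Kinase-Glo luciferase with luciferin and 10 uM ATP in 50 mM imidazole pH 7.2, KCl, MgCl2, Tween 20, BSA; compound pin-delivered, 8-min ambient incubation, then luminescence read.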
IMPase Li cell: qHTS Assay for Identifying the Cell-Membrane Permeable IMPase Inhibitors: Potentiation with Lithium; CHO-M1 cells, IP1 TR-FRET (IP-One), carbachol + lithium; Potency, µM (doses to about 59.4 µM), most hits filed as inhibitors; 210,000 tested, 0.35% active; active = well fitted curve in the direction sought with a large enough effect; inconclusive = small, poorly fitted or top-dose-only effect, or another doubt; inactive = no such curve, though single readings can be large; an effect the other way counts as inactive or inconclusive;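 also: IP1 builds up when IMPase is blocked and the TR-FRET signal falls; nearly all actives have a fitted effect of over 50% in size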
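Lithium-sensitised IP1 accumulation assay; M1-expressing CHO cells treated 30 min at 37C with compound. Competitive antibody detection by time-resolved FRET followed a 10 min room-temperature lysis step.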
HPGD inh: qHTS Assay for Inhibitors of HPGD (15-Hydroxyprostaglandin Dehydrogenase). 150,000 tested, 4.3% active. purified HPGD, NADH fluorescence kinetic, PGE2 substrate. Potency, µM, hits mostly inhibitors
Target sequence (P15428 whole entry, looked up): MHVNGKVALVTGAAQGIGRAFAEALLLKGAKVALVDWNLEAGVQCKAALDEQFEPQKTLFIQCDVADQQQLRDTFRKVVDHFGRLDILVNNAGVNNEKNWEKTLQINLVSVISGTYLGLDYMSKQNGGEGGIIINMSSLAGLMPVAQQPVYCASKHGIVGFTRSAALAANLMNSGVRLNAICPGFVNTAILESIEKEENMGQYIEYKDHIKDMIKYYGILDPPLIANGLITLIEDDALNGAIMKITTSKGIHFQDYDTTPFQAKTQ
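NADH formation kinetics: reaction with 30 uM PGE2 and 1 mM NAD+ (final), 20 nM enzyme, Tris-HCl pH 8 with Tween 20, after 15 min compound preincubation at room temperature. Fluorescence change, last versus first of five reads.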
ALDH1A1 block: qHTS Assay for Inhibitors of Aldehyde Dehydrogenase 1 (ALDH1A1) | 220,000 tested, 7.3% active | Purified ALDH1A1, NADH fluorescence, propionaldehyde substrate | Aldehyde dehydrogenase 1A1 (Homo sapiens), P00352 | Potency, µM (series often up to 75.3 µM), hits mostly inhibitors
Target sequence (P00352 whole entry, looked up): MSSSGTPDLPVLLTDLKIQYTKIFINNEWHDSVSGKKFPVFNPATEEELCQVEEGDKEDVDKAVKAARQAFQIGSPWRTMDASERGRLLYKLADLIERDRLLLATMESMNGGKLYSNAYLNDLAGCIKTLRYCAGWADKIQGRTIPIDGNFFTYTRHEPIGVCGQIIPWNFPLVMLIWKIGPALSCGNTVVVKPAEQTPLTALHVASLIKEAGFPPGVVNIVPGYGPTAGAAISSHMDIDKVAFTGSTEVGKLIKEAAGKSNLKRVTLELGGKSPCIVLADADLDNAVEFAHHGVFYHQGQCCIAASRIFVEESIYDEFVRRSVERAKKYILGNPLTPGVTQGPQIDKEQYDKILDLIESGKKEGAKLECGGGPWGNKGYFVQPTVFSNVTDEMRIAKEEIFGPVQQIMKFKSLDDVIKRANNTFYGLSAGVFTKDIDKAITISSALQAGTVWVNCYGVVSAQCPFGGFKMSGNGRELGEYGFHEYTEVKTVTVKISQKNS
Lamin A splicing: qHTS Assay for Modulators of Lamin A Splicing; 200,000 tested, 0.01% active; Potency, µM (doses to about 46.1 µM), most hits filed as inhibitors; HeLa LMNA splicing GFP/RFP minigene ratio, 48 h; AID 1487, 2009; active = well fitted inhibition curve with a large enough effect in the signal ratio, with a control signal flat, not every such curve was filed as active; inconclusive = small, poorly fitted or top-dose-only effect, or effect the other way, or a change in a side signal; the % refers to the signal ratio
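S3 HeLa stable clones carrying a lamin A-EGFP splicing minigene plus DsRed2 were seeded at 600 cells/well in Opti-MEM with 2% FBS, pin-dosed and incubated 48 h at 37°C. Acumen cytometry (488 nm) gave the GFP/RFP total-intensity ratio.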
Numbers stand for hits; i = inactive; ? = inconclusive; nt = no result given; [ ] = remark or other dose. In the library only some 9% were active in any assay of this set; here they are far more common. Unless noted, calls follow the shape of the dose curve; as a rule, active = well fitted inhibition curve with a large enough effect (not every such curve was filed as active); inconclusive = small, poorly fitted or top-dose-only effect, or another doubt; inactive = no such curve, though single readings can be large or run the other way.

SMILES | KinaseGlo FLuc | IMPase Li cell | HPGD inh | ALDH1A1 block | Lamin A splicing
CC1(C)CC(=O)C2=C(C1)OC(c1ccc(O)cc1)C(C#N)=C2N (centres undefined) | i | i | i | 1.1µM | ?
O=C(NCC1CCCO1)/C(=C/c1cn(-c2ccccc2)nc1-c1cccnc1)NC(=O)c1ccccc1 (centres undefined) | i | i | nt | 0.56µM | i
Cc1ccc(C(=O)N2CCN(Cc3ccc4c(c3)OCO4)CC2)cc1[N+](=O)[O-] | i | i | nt | 13µM | nt
CC1CN(CC(O)COC(c2ccccc2)c2ccccc2)CC(C)O1 (centres undefined) | i | i | i | 25µM | i
CC(=O)N1CCC2(CC1)CN(C(c1ccccc1)c1ccccc1)C2 | i | i | i | i | nt
Cc1ccc(Oc2nc(CN3CCOCC3)nc3sc4c(c23)CCC(C)C4)cc1 (centres undefined) | i | i | i | ? | ?
O=C(NCC1CCCO1)C1CCN(C2CCN(C(=O)Cc3ccsc3)CC2)CC1 (centres undefined) | nt | nt | nt | i | nt
Cc1ccc(Cl)cc1N1CCN(C(=O)c2cnn(C)c2C2CCN(C(=O)OC(C)(C)C)CC2)CC1 | nt | nt | nt | nt | i
Cc1cccc(/C=N\NC(=O)c2csnn2)c1 | ? | i | 3.2µM | i | i[0.0737 µM]
Cc1cc(=O)[nH]c2c1c(C)nn2C1CCOC(C)(C)C1 (centres undefined) | i | i | i | ? | i
Cc1cc(C)n2cc(CSc3nnnn3-c3ccccc3)nc2n1 | i | i | ? | ? | i
Cc1cc(CNC(=O)CCc2nnc(CCCc3ccccc3)o2)nn1C | i | i | nt | i | i
COc1ccccc1NC(=O)c1ccc(-c2nn(C)c(=O)c3ccccc23)cc1 | i | i | nt | i | ?
Cc1ccc2c(CC(=O)NCc3ccco3)coc2c1C | i | i | 2.8µM | 25µM | ?
NS(=O)(=O)c1ccc(N/N=C/c2ccccc2C(=O)O)c([N+](=O)[O-])c1 | i | i | nt | ? | i
NC(=S)NNc1cccc(Cl)c1 | i | i | i | 1.6µM | i
Cc1ccc(NC(=S)NNC(=O)c2ccc(N3CCOCC3)c([N+](=O)[O-])c2)cc1C | i | i | i | 4µM | i
COc1cc(C)c(S(=O)(=O)N2CCOCC2)cc1C | i | i | i | i | i
CCC(O)CNC(=O)NC(=C(Cl)Cl)c1ccc(C)c(F)c1 (centres undefined) | i | i | i | 3.55µM | ?
C/C(=C1/C(=O)N(c2ccc([N+](=O)[O-])cc2)N=C1c1ccccc1)N(C)C | i | i | i | i | ?
CCOC(=O)Cn1nnnc1C(CC)N(Cc1cccs1)Cc1cc2cc(C)ccc2[nH]c1=O (centres undefined) | i | i | ? | ? | i
NC(=O)c1ccsc1NC(=O)C1CCCN1S(=O)(=O)c1ccc(Cl)cc1 (centres undefined) | i | i | ? | ? | i
O=c1/c(=C/c2ccco2)sc2n1CN(c1cccc(Br)c1)CN=2 | i | i | 25µM | ? | i
COCCn1c(C)cc(C(=O)CSc2nc3ccccc3c(=O)[nH]2)c1C | i | i | 16µM | i | ?
O=C(Nc1nccs1)c1ccc(-c2ccc(F)cc2)o1 | i | i | nt | 22µM | nt
SMILES | KinaseGlo FLuc | IMPase Li cell | HPGD inh | ALDH1A1 block | Lamin A splicing
Cc1nc(N/N=C/c2ccccn2)sc1C | 8.91µM | i | i | i | ?
COc1ccc(O)c(/C=N/NC(=S)Nc2cccc(S(=O)(=O)N(C)C)c2)c1 | i | i | ? | ? | ?
Cc1cc([N+](=O)[O-])c2[nH]c(C(=O)N/N=C/c3ccccc3C(=O)O)c(-c3ccccc3)c2c1 | i | i | ? | 1.4µM | ?
CCc1nnc(NS(=O)(=O)c2ccc(Nc3ccc([N+](=O)[O-])c4nonc34)cc2)s1 | i | i | nt | i | nt
CC(C)C[C@H](NC(=O)c1nc[nH]c1C(=O)N(C)Cc1ccccc1)C(=O)OCc1ccccc1 | nt | i | nt | ? | nt
O=C1CCSc2ccc(Cl)cc2N1Cc1ccccc1 | i | i | i | i | i
CC1=C(C(=O)OC2CCCCC2)C(c2ccco2)C2=C(CC(C)(C)CC2=O)N1 (centres undefined) | i | i | i | ? | i
C[C@@H]1O[C@@H](O)[C@@H](O)[C@H](O)[C@H]1O | i[7.66 µM] | i | i | i[13.5 µM] | nt
O=C(CSc1nnc2ccc(-c3ccccc3)nn12)NCC1CCCO1 (centres undefined) | i | i | nt | i | nt
COc1cccc(CNC(=O)C2CCN(S(=O)(=O)N3CCCCC3)CC2)c1 | i | i | i | 10µM | i
O=C(CN(Cc1ccccc1)C(=O)c1cccc([N+](=O)[O-])c1)Nc1c(Cl)cc(Cl)cc1Cl | i | i | i | i | i
CCCCC(CC)C(=O)N1CCN(C(=O)c2ccco2)CC1 (centres undefined) | i | i | nt | 25.1µM | i
COc1ccc(/C=C/C(=O)/C=C/c2ccc(OC)cc2OC)c(OC)c1 | i | i | i | ? | nt
FC(F)(F)c1ccc(-c2noc(-c3ccccc3)c2I)cc1 | i | i | i | i | nt
COc1ccc(C(=O)CSc2ccc(-c3ccco3)nn2)cc1 | i | i | i | 22µM | i
Oc1ccc(/C=N/NC2=NCCCCC2)cc1 | i | i | ? | 17.8µM | i
c1cncc(Nc2nc(-c3cccs3)cs2)c1 | i | i | ? | 7.9µM | i
CCc1ccc(C(=O)COc2ccc(NC(C)=O)cc2)cc1 | i | i | i | i | i
Cn1c(OCc2ccco2)nc2c1c(=O)n(Cc1ccc(Cl)c(Cl)c1)c(=O)n2C | i | i | i | 25.1µM | i
COc1ccc(-n2c(Cc3cccn3C)nnc2SCC(=O)Nc2cccc(OC)c2)cc1 | i | i | i | ? | i
COc1c(Br)cc2c(C)c(C(=O)O)oc2c1Br | i | i | 14µM | ? | ?
CS(=O)(=O)N1CCC2(CC1)CN(C(c1ccccc1)c1ccccc1)C2 | i | i | i | i | nt
CCOc1ccc(N2C(=O)CC(Sc3ncccn3)C2=O)cc1 (centres undefined) | i | i | i | 22µM | i
S=C(NCc1ccco1)Nc1cc(-c2ccccc2)[nH]n1 | i | i | nt | 1.1µM | ?
COC(=O)c1sccc1NC(=O)CN(C)NS(=O)(=O)c1ccc(F)cc1 | i | i | i | 1µM | i
SMILES | KinaseGlo FLuc | IMPase Li cell | HPGD inh | ALDH1A1 block | Lamin A splicing
COc1ccc(N2C(=O)CC(Sc3ccccc3C(=O)O)C2=O)c([N+](=O)[O-])c1 (centres undefined) | i | i | nt | 1µM | ?
CCC(=O)N1c2ccccc2CC1C(=O)NCCCN1CCN(c2ccccc2)CC1 (centres undefined) | nt | nt | nt | nt | i
Cn1c(=S)[nH]c2cccnc21 | i | i | i | i | i
Cc1ccc(CCNC(=O)CN(C)S(=O)(=O)c2ccc3c(c2)c(=O)n(C)c(=O)n3C)cc1 | i | i | i | 13µM | i
O=C(O)c1cccc(C(=O)O)c1S(=O)Cc1ccccc1 (centres undefined) | i[7.66 µM] | i | i | i[13.5 µM] | nt
Cc1cccc(C2=N[C@@H](Cc3ccccc3)CO2)c1 | i | i | i | i | nt
Cc1ccc(N2CC(C(=O)Nc3ccc(S(=O)(=O)Nc4nccs4)cc3)CC2=O)cc1 (centres undefined) | nt | i | nt | 20µM | nt
O=C(CCl)Nc1cc(-c2ccccc2)nn1-c1ccccc1 | i | i | i | 1.3µM | ?

Bioassay records: PubChem, National Center for Advancing Translational Sciences (NCATS)
